# Source: PubChem BioAssay (National Center for Advancing Translational Sciences (NCATS))
# A selection: hits, their analogues and other compounds. The true share with any hit is near 10%.
# HEK cytotox – cytotoxic compounds in HEK 293 cells. HEK 293 viability, ATP luminescence (CellTiter-Glo), 48-72 h. Potency, µM (doses to about 115 µM), inactives show at the top dose activity change, negative = cytotoxicity, hits mostly inhibitors. actives 6.6% (n = 94,000); further: nearly all actives have a fitted effect of over 60% in size
#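 Read-out: CellTiter-Glo ATP luminescence. Cells: HEK 293, 250 cells/well. Exposure: 48 or 72 hr, 37 degree Celsius.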
# hNpr1 antagonist – human Npr1 receptor antagonism; P16066; HEK293 hNpr1 GloSensor cGMP, ANP-stimulated luminescence; Potency, µM (titrated, usually from 46.3 µM), for inactives: at the highest dose activity change, negative = inhibition, most hits filed as inhibitors; actives 1.6% (n = 76,000); AID 1347048; calls by dose curve; further: nearly all actives have a fitted effect of over 60% in size
#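 HEK293 cells stably expressing human Npr1 and cGMP GloSensor pGS-40F, loaded 2 h with 2% GloSensor reagent, given compound 30 min at room temperature. Luminescence read before and 20 min after 0.1 nM hNppA.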
# 3T3 cytotox – kills NIH 3T3 cells; NIH 3T3 viability, CellTiter-Glo ATP luminescence, 48-72 h; Potency, µM (titrated, usually from 96.7 µM), inactives show top-dose activity change, negative = cytotoxicity, hits mostly inhibitors; actives 4.3% (n = 94,000); further: nearly all actives have a fitted effect of over 55% in size
#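 First NIH 3T3 cells are plated at 400 cells/well; next compound is pinned in; then plates incubate 48 or 72 hr at 37 °C; finally CellTiter-Glo is added and luminescence read after 10 min.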
# FLuc inh – Photinus pyralis luciferase inhibition; actives 2.5% (n = 76,000); Potency, µM (top dose mostly 115 µM), most hits filed as inhibitors; P08659; purified P. pyralis luciferase, luminescence, biochemical; further: nearly all actives have a fitted effect of over 65% in size
#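 Purified 10nM P. pyralis luciferase with 10uM D-luciferin and 10uM ATP in 50mM Tris acetate pH 7.5, 10mM Mg acetate, 0.01% Tween-20, 0.05% BSA. qHTS titration; luminescence read by CCD imager.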
# GPT2 inh – blocks human glutamate pyruvate transaminase 2. Potency, µM (highest dose often 57.7 µM), for inactives: at the highest dose activity change, negative = inhibition, actives largely listed as inhibitors. AID 1671188. Recombinant GPT2, coupled pyruvate oxidase/HRP Amplex Red fluorescence. actives 0.25% (n = 100,000). Q8TD30; further: nearly all actives have a fitted effect of over 60% in size
# Target sequence (Q8TD30 whole entry, looked up): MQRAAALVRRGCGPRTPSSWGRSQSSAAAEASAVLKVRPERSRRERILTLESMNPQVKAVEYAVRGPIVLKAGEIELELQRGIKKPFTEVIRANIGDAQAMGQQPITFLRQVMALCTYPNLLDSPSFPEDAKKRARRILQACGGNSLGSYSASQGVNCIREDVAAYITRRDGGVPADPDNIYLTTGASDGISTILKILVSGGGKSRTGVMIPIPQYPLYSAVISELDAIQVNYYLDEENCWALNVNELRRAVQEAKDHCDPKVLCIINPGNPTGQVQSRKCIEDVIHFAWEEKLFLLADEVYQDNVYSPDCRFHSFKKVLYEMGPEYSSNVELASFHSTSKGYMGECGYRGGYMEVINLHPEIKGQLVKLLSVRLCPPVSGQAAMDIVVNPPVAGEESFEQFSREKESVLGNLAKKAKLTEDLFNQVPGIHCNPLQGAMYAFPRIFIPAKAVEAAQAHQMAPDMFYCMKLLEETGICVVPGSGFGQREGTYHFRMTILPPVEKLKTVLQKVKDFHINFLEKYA
#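 Inhibition is scored from Amplex Red fluorescence generated when pyruvate oxidase and HRP act on pyruvate released by GPT2. Reactions contain 10ng/uL enzyme, 250uM a-KG and 2mM L-alanine and run 30 min at room temperature.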
# Starred values were filed as active, the others as inactive; i = inactive; ? = inconclusive; nt = no result given; ! = not confirmed by another sample; [ ] = dose if it differs, or a comment. Unless noted, the call rests on the fitted dose curve; in most records, active means well fitted curve in the direction sought with a large enough effect; inconclusive means small, poorly fitted or top-dose-only effect, or another doubt; inactive means no such curve, though single readings can be large; an effect the other way counts as inactive or inconclusive. On the % scale 0 is the no-effect control and ±100 the full control effect; potency means the concentration at half of the fitted maximal effect.
SMILES,HEK cytotox,hNpr1 antagonist,3T3 cytotox,FLuc inh,GPT2 inh
COCCN1CCNc2cc(NCc3ccccc3)ncc2C1,?,1%[70.6 µM],?,i,i
O=C(Nc1cccc(C(F)(F)F)c1)N[C@H]1CO[C@H]2[C@@H]1OC[C@@H]2n1nnnc1-c1ccc2c(c1)OCO2,40µM*,?,32µM*,i,i
O=C(O)CCn1ncc2cc(OCC3CCN(C(=O)CC4CC4)CC3)ccc21,3%[172 µM],6%[70.6 µM],50µM*,?,-13%[88.5 µM]
CCS(=O)(=O)Nc1ccc(-c2nc(C3CCOC3)no2)cc1 (stereo not given),-13%,2%,-17%,i,0%
c1coc(-c2nnc([C@H]3CCN(Cc4cccs4)C3)o2)c1,-11%[172 µM],4%[70.6 µM],-11%[174 µM],71µM*,0%[88.5 µM]
CC1(C(=O)NCCN2CCOCC2)CCCc2cnc(NCc3ccccc3)nc21 (stereo not given),-5%[172 µM],0%[70.6 µM],?,i,-18%[88.5 µM]
O=C(O)c1ccnc(-c2ccnc(NCCCN3CCCC3=O)n2)c1,i,4%,-11%,?,i
CCc1nc2c(c(-c3ccc(OC)cc3)n1)CCN(C(=O)c1ccccc1F)CC2,-19%,nt,40µM*,nt,i
O=C(COc1ccccc1)Nc1ccc([C@@H](O)[C@H]2COCC(=O)N2Cc2ccc(C(F)(F)F)cc2)cc1,40µM*,?,?,i,-9%
CCOC(=O)CNC(=O)N1CC2(CCCCC2)CC1COc1ccc(OC)cc1 (stereo not given),-26%,nt,-29%,nt,i
Cc1ccc(C(=O)N2CCCC(C(=O)N3CCC(c4nc5ccncc5[nH]4)CC3)C2)cc1 (stereo not given),-14%,nt,-23%,nt,i
CN(Cc1cccnc1)c1ccc2ncc(Nc3ccc4c(c3)OCO4)n2n1,?,-30%[70.6 µM],?,i,2%[88.5 µM]
CCN1CCN(C(=O)c2ccc3oc(-c4cccnc4)nc3c2)CC1,i,nt,-1%,nt,i
COc1ccc(-c2ccnc3nc(-c4cccs4)nn23)cc1OC,?,-2%,7.1µM*,i,i
CCCCN1C(=O)c2ccccc2C(C(=O)NCCc2ccc(OC)cc2)C12CCCCC2 (stereo not given),?,-25%,?,i,-1%
COCCOC1CCOC2(CCN(C(=O)COc3ccc(C)cc3)CC2)C1 (stereo not given),3%,2%,-9%,i,i
O=C(Nc1ccc(Cl)cc1)N1CCC2(CC1)C(=O)NCN2Cc1ccc(Cl)cc1,?,2%,?,i,?
COC1CCCN(C(=O)c2cc(-c3ccc(F)cc3)cc3ncn(C)c23)C1 (stereo not given),?,1%[70.6 µM],-26%[138 µM],25µM*,-14%[88.5 µM]
Cc1noc(C)c1[S+](=O)([O-])N1CCC2(CC1)CC(c1cccc(C(F)(F)F)c1)=NO2,?,nt,4.5µM*,nt,nt
O=C1CC2(CCN(Cc3cccnc3)CC2)Oc2cc(Cl)ccc21,?,0%,?,25µM*,i
Cc1ccc(Nc2ccnc(N3CCC(C(=O)NC4CC4)CC3)n2)cc1,?,nt,35µM*,nt,i
CC(C)NC(=O)c1ccc2nc(-c3ccccn3)oc2c1,45µM*,nt,?,nt,i
CCN1c2cc(C(=O)Nc3cccc(OC)c3)ccc2C(=O)N2CCCCC21 (stereo not given),45µM*,-14%,?,i,i
CC(C)C[C@@H]1N[C@H](C(=O)NC(C)C)Cc2cn(Cc3nccn3C)c3cccc1c23,?,-13%[70.6 µM],79µM*,i,0%[88.5 µM]
O=[S+]1([O-])NCC2(CCN(Cc3ccc(OC(F)(F)F)cc3)C2)Nc2ccccc21 (stereo not given),79µM*,9%,?,i,i
SMILES,HEK cytotox,hNpr1 antagonist,3T3 cytotox,FLuc inh,GPT2 inh
COc1ccc(NC(=O)CCC2CCCN(S(=O)(=O)c3cccc(F)c3)C2)c(OC)c1 (stereo not given),?,nt,?,nt,3%
Cc1ccc(C(C(=O)N2CC(n3nc(C)cc3C)C2)N(C)C)cc1 (stereo not given),-26%,-13%,-17%,i,4%
O=C(C1CCCN([S+](=O)([O-])c2cccc(C(F)(F)F)c2)C1)N1CCC(c2nc3ccncc3[nH]2)CC1 (stereo not given),?,nt,?,nt,i
O=C1NCC2(CCN(Cc3cccc4ccccc34)CC2)Oc2ccccc21,?,nt,?,nt,-10%
CN(C)c1ccc2ncc(Nc3ccc(Cl)cn3)n2n1,?,-17%[70.6 µM],112µM*,i,?
COCc1nnc(C2CC3(CCN(C(=O)c4ccc(C)s4)CC3)CN2C)o1 (stereo not given),-5%,nt,-9%,nt,4%
CCCCOc1ccc(S(=O)(=O)n2c(C)nc3ccccc32)cc1,nt,nt,nt,nt,-14%[27.3 µM]
CCC1Oc2ccc(NC(=O)Cc3ccc(F)cc3)cc2CN(Cc2ccccc2F)C1=O (stereo not given),45µM*,-15%,?,i,i
CNC[C@H](O)c1ccc(O)c(O)c1,nt,nt,nt,nt,14µM*!
O=C(C1CC(=O)N(c2n[nH]c3ccccc23)C1)N1CCc2c([nH]c3ccccc23)C1 (stereo not given),?,0%,-26%,i,i
COc1cc(NC(=O)c2cccc(-n3cc(NC(=O)Nc4cccc(C)c4)cn3)c2)cc(OC)c1OC,nt,nt,nt,nt,-9%
C=CCN(C)C(=O)[C@@H]1Cc2cn(Cc3nccn3C)c3cccc(c23)[C@H](CC(C)C)N1,100µM*,4%[70.6 µM],?,i,2%[88.5 µM]
Cc1ccc(NC(=O)c2cc3n(n2)CC(c2ccc(Cl)cc2)OC3)cc1 (stereo not given),?,?,?,i,2%
CNC(=O)c1cc(C)nc2onc(C3CCCN(C(=O)c4ccccc4OC)C3)c12 (stereo not given),-1%,nt,-19%,nt,nt
COCC(=O)NCCNC(=O)c1ccc(-c2cccc(OC)c2)cc1,?,nt,-35%[138 µM],nt,nt
Cn1c(CN2CC[C@H](c3nc4ccccc4[nH]3)C2)nc2ccccc21,45µM*,-15%[70.6 µM],?,i,?
O=C(CCl)N1CCC2(CC1)CC(c1cccc(C(F)(F)F)c1)=NO2,79µM*,nt,?,nt,nt
CCCN(C)C(=O)c1csc(N2CCN(c3cccc(Cl)c3)CC2)n1,32µM*,?,?,i,?
COc1cccc(CN2CCCC3(Cc4ccccc4CNC3=O)C2)c1 (stereo not given),-3%,nt,1%,nt,-10%
COC(=O)NC1CCN(c2nccc(Nc3ccccc3OC)n2)CC1,50µM*,nt,?,nt,i
O=C1NCC(=O)N2CC3(CCN(S(=O)(=O)c4ccccc4)CC3)CC12 (stereo not given),-3%,nt,-4%,nt,-1%
CCOc1ccc(-c2nc(C3CC(=O)N(Cc4ccccc4OC)C3)no2)cc1 (stereo not given),45µM*,-13%,22µM*,i,i
